In PubChem BioAssay (EPA / NIEHS) one finds outcome and AC50 data, which are given here for 16 compounds.

Common to all, as to details: mRNA level, 48 h; actives raise or lower the signal
Read-out in assay [1]: ABC Transporter (ABCB1), ABCB1 (gene 5243)
The assay is described as follows: LTEA_HepaRG_ABCB1: Life Technologies and Expression Analysis (LTEA) Assay for ABC Transporter (ABCB1) using HepaRG (AID 2283460). The essentials: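 ABCB1 transcript level measured by TaqMan qRT-PCR against three housekeeping genes after 48 h chemical exposure of differentiated HepaRG cells. Top concentration 100 uM, half-log steps, eight points, 0.5% DMSO vehicle; bidirectional fit relative to DMSO.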

Read-out in assay [2]: growth arrest and DNA damage 45 (GADD45B), GADD45B (gene 4616)
Description: LTEA_HepaRG_GADD45B: Life Technologies and Expression Analysis (LTEA) Assay for growth arrest and DNA damage 45 (GADD45B) using HepaRG (AID 2283461). The essentials:
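Values are bidirectional concentration-response fits against 0.5% DMSO controls. Underlying data: qRT-PCR mRNA levels in human HepaRG liver cells treated 48 h in serum-free induction medium, eight concentrations topping at 100 uM.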

Read-out in assay [3]: ABC Transporter (ABCC3), ABCC3 (gene 8714)
Description: LTEA_HepaRG_ABCC3: Life Technologies and Expression Analysis (LTEA) Assay for ABC Transporter (ABCC3) using HepaRG (AID 2283462). The method, boiled down: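 Differentiated HepaRG liver cells receive test chemicals at eight concentrations (max 100 uM) for 48 h. Expression of ABCC3 is quantified by qRT-PCR against ACTB, GAPDH and POLR2A, and activity is fitted in both directions against the DMSO control.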

Read-out in assay [4]: ABC Transporter (ABCB11), ABCB11 (gene 8647)
The assay is described as follows: LTEA_HepaRG_ABCB11: Life Technologies and Expression Analysis (LTEA) Assay for ABC Transporter (ABCB11) using HepaRG (AID 2283463). The method, boiled down:
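ABCB11 transcript levels quantified by TaqMan qRT-PCR against three housekeeping genes after 48 h chemical exposure of HepaRG cultures. Concentrations up to 100 uM in half-log steps, 0.5% DMSO vehicle; both induction and suppression scored.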

Read-out in assay [5]: ABC Transporter (ABCC2), ABCC2 (gene 1244)
Description: LTEA_HepaRG_ABCC2: Life Technologies and Expression Analysis (LTEA) Assay for ABC Transporter (ABCC2) using HepaRG (AID 2283464). The method, boiled down: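 Gene expression of ABCC2 was determined by qRT-PCR in HepaRG cells exposed 48 h to chemicals (highest 100 uM, half-log dilutions). Activity was fitted in both directions relative to 0.5% DMSO vehicle.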

Read-out in assay [6]: Broad substrate specificity ATP-binding cassette transporter ABCG2 (Homo sapiens) (UniProt Q9UNQ0)
Description: LTEA_HepaRG_ABCG2: Life Technologies and Expression Analysis (LTEA) Assay for ABC Transporter (ABCG2) using HepaRG (AID 2283465). The essentials:
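ABCG2 transcript was quantified by TaqMan qRT-PCR against three housekeeping genes in HepaRG cells. Cells were treated in duplicate for 48 h across an 8-point half-log series up to 100 uM, with 0.5% DMSO vehicle. Gain or loss versus DMSO was fit.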

Read-out in assay [7]: ATP-citrate lyase (ACLY), ACLY (gene 47)
Description: LTEA_HepaRG_ACLY: Life Technologies and Expression Analysis (LTEA) Assay for ATP-citrate lyase (ACLY) using HepaRG (AID 2283466). The method, boiled down:
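ACLY mRNA quantified by qRT-PCR on Fluidigm arrays against three housekeeping genes, after 48 h chemical treatment of HepaRG cells (top concentration 100 uM, half-log steps, 0.5% DMSO vehicle). Up- or down-regulation fitted relative to DMSO.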

Read-out in assay [8]: Peroxisomal acyl-coenzyme A oxidase 1 (ACOX1) gene, ACOX1 (gene 51)
The assay is described as follows: LTEA_HepaRG_ACOX1: Life Technologies and Expression Analysis (LTEA) Assay for Peroxisomal acyl-coenzyme A oxidase 1 (ACOX1) gene using HepaRG (AID 2283467). The method, boiled down:
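ACOX1 transcript levels were quantified by TaqMan qRT-PCR against three housekeeping genes after 48 h chemical exposure of differentiated human HepaRG cells. Exposure used eight half-log steps topping at 100 uM, 0.5% DMSO vehicle, in duplicate. Bidirectional curve fits were made relative to DMSO.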

Read-out in assay [9]: Alkaline Phosphatase, Placental (ALPP) gene, ALPP (gene 250)
The assay is described as follows: LTEA_HepaRG_ALPP: Life Technologies and Expression Analysis (LTEA) Assay for Alkaline Phosphatase, Placental (ALPP) gene using HepaRG (AID 2283468).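 As to AC50: ALPP transcript by TaqMan qRT-PCR normalized to ACTB GAPDH and POLR2A.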 The method, boiled down:
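Expression of ALPP was quantified by qRT-PCR against three housekeeping genes in human HepaRG cultures treated for 48 h with an eight-point concentration series up to 100 uM. Activity in either direction was fitted relative to 0.5% DMSO.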

Read-out in assay [10]: Bcl-2 (BAD) gene, BAD (gene 572)
The assay is described as follows: LTEA_HepaRG_BAD: Life Technologies and Expression Analysis (LTEA) Assay for Bcl-2 (BAD) gene using HepaRG (AID 2283469). The essentials:
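Read-out: qRT-PCR of BAD mRNA, normalized to three housekeeping genes. Human HepaRG cultures got 48 h chemical exposure in 0.5% DMSO, duplicate eight-point half-log series topping at 100 uM. Gain or loss of signal fitted versus DMSO vehicle.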

Activity calls are given as the source filed them. The calls were made as follows: active = hit-call score of the fitted dose curve at least 0.9, where 1 is the maximum; inactive = score below 0.9.

Chain of Broad substrate specificity ATP-binding cassette transporter ABCG2 (Homo sapiens) (Q9UNQ0 whole entry, looked up): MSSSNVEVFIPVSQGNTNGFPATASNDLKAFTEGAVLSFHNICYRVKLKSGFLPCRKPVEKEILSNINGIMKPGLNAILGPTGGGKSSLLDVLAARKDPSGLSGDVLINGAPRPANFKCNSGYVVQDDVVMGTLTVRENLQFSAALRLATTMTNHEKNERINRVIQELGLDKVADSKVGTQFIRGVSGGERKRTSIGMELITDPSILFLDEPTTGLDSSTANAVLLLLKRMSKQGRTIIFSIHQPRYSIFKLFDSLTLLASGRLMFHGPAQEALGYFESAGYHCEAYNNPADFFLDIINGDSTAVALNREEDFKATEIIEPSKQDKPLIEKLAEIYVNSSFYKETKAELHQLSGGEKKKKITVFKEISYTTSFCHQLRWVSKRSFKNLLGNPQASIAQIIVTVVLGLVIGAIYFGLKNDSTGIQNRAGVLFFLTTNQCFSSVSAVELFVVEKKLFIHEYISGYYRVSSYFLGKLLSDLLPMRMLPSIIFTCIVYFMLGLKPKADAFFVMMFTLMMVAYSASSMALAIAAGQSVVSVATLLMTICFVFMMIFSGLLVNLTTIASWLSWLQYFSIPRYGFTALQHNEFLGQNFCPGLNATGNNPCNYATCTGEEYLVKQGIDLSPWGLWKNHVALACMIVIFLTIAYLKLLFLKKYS

Turning to `O=C1C2CC=CCC2C(=O)N1SC(Cl)(Cl)Cl` (stereo not given), the compound was called inactive in assay [1], in assay [2], in assay [3], in assay [5], in assay [6] and in assay [7]. For the same compound, the call in [8] and in assay [10] was inactive. The concentration at half-maximal activity (AC50) (usually the concentration giving half of the maximal activity seen) in assay [4] is 57.6 µM (active); in [9], 10.8 µM (active).
For `COC(=O)NC(=S)Nc1ccccc1NC(=S)NC(=O)OC`, the AC50 in assay [1] was 17.4 µM (active); in assay [5], 35.4 µM (active). Moreover, the result in assay [2], in assay [3], in [4], in assay [6], in assay [7] and in assay [8] was inactive. The compound was classed as inactive in assay [9] and in [10].
Take `N#Cc1c[nH]cc1-c1cccc2c1OC(F)(F)O2`: the compound was classed as inactive in assay [1], in assay [3], in assay [5], in assay [7], in [8] and in [10]. The half-maximal activity concentration (AC50) in assay [2] is 27.1 µM (active); in [4], 44.8 µM (active); in assay [6] it was 50 µM (active); in [9] it was 10 µM (active).
Take `CCOc1cc(C(C)(C)C)ccc1C1COC(c2c(F)cccc2F)=N1` (stereo not given): the AC50 was 6.97 µM (active) in assay [1], 8.66 µM (active) in assay [5] and 9.15 µM (active) in [6]. The compound was classed as inactive in [2], in [3], in assay [4], in assay [7], in assay [8] and in assay [9]. The compound was classed as inactive in assay [10].
In the case of `CCCN(CC)CC1COC2(CCC(C(C)(C)C)CC2)O1` (stereo not given), the outcome in [1], in [3], in assay [4], in assay [5], in [6] and in [7] was inactive. The compound was classed as inactive in [8], in assay [9] and in [10].
For the compound `CC(C)Nc1nc(Cl)nc(NC(C)C)n1`, the values for the AC50 in assay [1], in [4] and in assay [5] were 19.8 µM (active), 73.3 µM (active) and 9.77 µM (active), respectively. In addition, the result in [2], in [3], in assay [6], in [7], in [8] and in assay [9] was inactive. The result in [10] was inactive.
As for `CC(C)=CC1C(C(=O)OCc2coc(Cc3ccccc3)c2)C1(C)C` (stereo not given), the figures for the concentration at half-maximal activity (AC50) in assay [1], in assay [4] and in assay [5] were 29.3 µM (active), 50 µM (active) and 50 µM (active), respectively. For the same compound, the result in assay [2], in assay [3], in [6], in assay [7], in assay [8] and in assay [9] was inactive. For the same compound, the call in [10] was inactive.
As to `CSC(=O)c1c(C(F)F)nc(C(F)(F)F)c(C(=O)SC)c1CC(C)C`, the outcome in assay [1], in assay [2], in [3], in assay [6], in assay [8] and in [10] was inactive. The AC50 in [4] is 49.8 µM (active); in assay [5], 9.66 µM (active); in assay [7], 77.9 µM (active); in [9], 49.8 µM (active).
Take `CCN(CC)c1nc(C)cc(OP(=S)(OC)OC)n1`: the result in assay [1], in assay [3], in assay [4], in assay [6], in [7] and in [8] was inactive. The outcome in assay [9] and in [10] was inactive. Also, the AC50 in [5] was 19.9 µM (active).
Take `COCC(C)N(C(=O)CCl)c1c(C)csc1C` (stereo not given): the compound was classed as inactive in assay [1], in assay [3], in [6], in assay [7], in [8] and in assay [9]. Moreover, the result in assay [10] was inactive. Further, the AC50 in assay [2] is 74.1 µM (active); in [4], 50 µM (active); in assay [5], 32.6 µM (active).
`CN/C(=N\[N+](=O)[O-])NCc1cnc(Cl)s1`: the outcome in assay [1], in assay [2], in assay [3], in assay [4], in [5] and in [7] was inactive. In addition, the call in assay [8], in [9] and in assay [10] was inactive. Further, the AC50 in [6] is 28.6 µM (active).
`CC1(C)CON(Cc2ccccc2Cl)C1=O`: the values for the AC50 in assay [1] and in assay [5] were 9.19 µM (active) and 18.4 µM (active), respectively. The result in [3], in assay [4], in assay [6], in assay [7], in [8] and in assay [9] was inactive. Also, in assay [10], the call was inactive.
For the compound `CC(C)N1C(=O)N(c2ccccc2)CSC1=NC(C)(C)C`, the half-maximal activity concentration (AC50) in assay [1] was 17.7 µM (active); in assay [4] it was 94.4 µM (active); in assay [6] it was 50 µM (active); in assay [7], 84.3 µM (active); in assay [9], 78.3 µM (active). The compound was called inactive in [2], in assay [3], in assay [5], in [8] and in assay [10].
As to `N#Cc1c(Cl)cccc1Cl`, the result in assay [1], in [3], in assay [4], in assay [5], in assay [6] and in assay [7] was inactive. In addition, the call in assay [8], in assay [9] and in [10] was inactive.
`CCNC(=O)NC(=O)C(C#N)=NOC`: the compound was classed as inactive in assay [1], in assay [2], in [4], in assay [5], in [6] and in assay [7]. Further, the compound was called inactive in assay [8], in assay [9] and in [10]. In [3], the half-maximal activity concentration (AC50) is 0.791 µM (active).
Regarding `Cc1ccc(N=CN(C)C=Nc2ccc(C)cc2C)c(C)c1`, the compound was called inactive in [2], in assay [3], in [4], in [5], in assay [6] and in [7]. In addition, the compound was called inactive in [8], in [9] and in assay [10].
